Source: PubChem BioAssay (NCI)
This is part of a sample that, as a whole, favours compounds with a hit. Of some 83,000 tested, about 20% had one in any assay.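 96-well plates, one dose, 48 hours. Percent growth reported; active if below 10.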 Unmarked numbers belong to inactive results. The source made the active and inactive calls.

Key:
Assay in all cases: NCI-60 one-dose screen, 48 h (100 = growth as untreated, 0 = no growth, -100 = all killed)
[1] = tested on: NCI-H226 lung; conditions: 10 µM
[2] = tested on: NCI-H322M lung; conditions: 10 µM
[3] = tested on: HOP-62 NSCLC; conditions: 10 µM
[4] = tested on: NCI-H522 lung; conditions: 10 µM
[5] = tested on: COLO 205 colon; conditions: 10 µM
[6] = tested on: DU-145 prostate; conditions: 10 µM
[7] = tested on: SF-268 CNS; conditions: 10 µM
[8] = tested on: SF-295 CNS; conditions: 10 µM
[9] = tested on: SF-539 CNS; conditions: 10 µM
[10] = tested on: M14 melanoma; conditions: 10 µM
[11] = tested on: HCT-15 colon; conditions: 10 µM
[12] = tested on: SNB-75 CNS; conditions: 10 µM
[13] = tested on: SNB-19 CNS; conditions: 10 µM
[14] = tested on: U251 CNS; conditions: 10 µM
[15] = tested on: PC-3 prostate; conditions: 10 µM
[16] = tested on: SK-MEL-5 melanoma; conditions: 10 µM
[17] = tested on: UACC-62 melanoma; conditions: 10 µM
[18] = tested on: SK-MEL-28 melanoma; conditions: 10 µM
[19] = tested on: SK-MEL-2 melanoma; conditions: 10 µM
[20] = tested on: HL-60(TB) leukemia; conditions: 10 µM unless noted

SMILES | growth [1] | growth [2] | growth [3] | growth [4] | growth [5] | growth [6] | growth [7] | growth [8] | growth [9] | growth [10] | growth [11] | growth [12] | growth [13] | growth [14] | growth [15] | growth [16] | growth [17] | growth [18] | growth [19] | growth [20]
O=C(/C=C/c1ccco1)c1nc2ccccc2n1Cc1ccc(Br)cc1 | 48.2% | 62.2% | 57% | 4.59% (active) | 69.7% | 28.1% | 45.4% | 53.5% | 26.7% | 26.2% | 9.97% (active) | 33.6% | 54.4% | 18.2% | 34.2% | 57.5% | 28.7% | 56.2% | 46.2% | 16%
CCOP(=O)(CC(F)(F)C(F)(F)F)OCC | -23.5% (active) | 100% | 90.9% | -77.3% (active) | -68% (active) | 14.9% | 80.4% | 97.7% | -48.6% (active) | -53.3% (active) | -33.2% (active) | 79.4% | 95.7% | 73.7% | 63.8% | 78.9% | 44.7% | -47.1% (active) | 29.5% | 17.2%
COC(=O)c1ccc(-n2cc(CCCN(CCNc3ccnc4cc(Cl)ccc34)C(=O)CCC(=O)O[C@@H]3O[C@@H]4OC5(C)CC[C@H]6[C@H](C)CC[C@@H]([C@H]3C)[C@@]46OO5)nn2)cc1 | 48.4% | 71% | 64.5% | 7.38% (active) | 14.8% | 59.8% | 59.2% | 43.8% | 39% | 47.1% | -4.92% (active) | 67.3% | 63.7% | 53.3% | 39.7% | -70.1% (active) | 36.8% | 16.3% | 29.4% | -30.7% (active)
CC12CCC3(CCC(=O)NCCCNc4ccnc5cc(Cl)ccc45)[C@@](C)(OO[C@]3(C)O1)O2 | 0.706% (active) | 27.5% | -6.39% (active) | -50.4% (active) | 36.7% | 38.2% | 5.01% (active) | -1.94% (active) | -65.6% (active) | -2.43% (active) | 6.51% (active) | -4.41% (active) | 7.99% (active) | -28.8% (active) | 28.3% | 14.2% | 11.1% | 33.4% | 23.3% | 14.9%
Cc1ccc2[nH]c(=S)n(-c3ccc(F)cc3)c(=O)c2c1 | 97.6% | 99% | 96.3% | 97.9% | 134% | 110% | 106% | 98.9% | 94.8% | 100% | 98.9% | 100% | 90.3% | 102% | 90% | 98.3% | 90.7% | 101% | 105% | 118%
C[C@H]1[C@@H](Oc2ccc(-c3cn(-c4ccnc5cc(Cl)ccc45)nn3)cc2)O[C@@H]2OC3(C)CC[C@H]4[C@H](C)CC[C@@H]1[C@@]24OO3 | 48.2% | 69.3% | 46.3% | 2.18% (active) | -50% (active) | 51.6% | 46.3% | 37.6% | 30.5% | 31.8% | 12.8% | 61.6% | 40.4% | 39.1% | 29.2% | 20.3% | 21.2% | 33.3% | 7.17% (active) | 6.05% (active)
C[C@H]1[C@H](OC(=O)CCC(=O)N(CCCc2cn(-c3ccc(C#N)cc3)nn2)CCNc2ccnc3cc(Cl)ccc23)O[C@@H]2OC3(C)CC[C@H]4[C@H](C)CC[C@@H]1[C@@]24OO3 | 60.3% | 82.9% | 66.4% | 7.88% (active) | 14.5% | 69.3% | 54.9% | 53.8% | 44.5% | 48.1% | 12.1% | 72.1% | 69.8% | 51.9% | 33.9% | 22.9% | 43.3% | 59.5% | 31.4% | -29.9% (active)
